The record followed here is PubChem BioAssay.

Unmarked numbers belong to inactive results. Rule as the data show it: active = inhibition above about 30%; inactive = the rest.

This assay in a line: growth suppression of yeast trafficking mutant, preliminary HTS, modulators of trafficking downstream of Golgi apparatus project, 1536-format plate, OD 615 nm (AID 637). Particulars: yeast transport mutant growth, absorbance 615 nm, 18 h; hits give high values.
Regarding `CCCc1cc(-c2n[nH]c(C)c2-c2ccc(C(=O)OCC)o2)c(O)cc1O`, the inhibition was 1.45%.
As to `N#CC1=C(N)n2c(s/c(=C\c3ccco3)c2=O)=C(C#N)C1c1ccco1` (centres undefined), the inhibition was -4.36%.
Consider `CC1=C(C(=O)OC2CCCCC2)C(c2ccc(C)o2)C2=C(CC(C)(C)CC2=O)N1` (centres undefined), for which the inhibition is -7.83%.
For `O=C(Nc1sc2c(c1C(=O)NCc1ccco1)CCCC2)c1ccc2c(c1)OCO2`, the inhibition is -6.35%.
For the molecule `COc1ccc(CC(=O)NCc2cccs2)cc1`, the inhibition is -8.03%.
The same measure for `COc1ccc(/C=N/n2cc(-c3ccc(OC)cc3)nc2N)cc1`: -8%; for `CCn1c(CNc2ccc(OC)cc2)nnc1SCC(=O)c1ccc(OC)cc1`: 0.33%.
Take `Cc1ccccc1OCCCN1C(=O)C(=O)c2cccc(C)c21`: the inhibition is -1.33%.
The figure for `CCOC(=O)c1sc(NC(=O)CSc2n[nH]c(-c3ccccc3)n2)c(C#N)c1C` is 2.38%; for `CCSc1nnc(NC(=O)c2ccccn2)s1` it is 9.21%; for `CCOc1cccc(-n2nnnc2-c2ccc(OC)cc2)c1` it is -4.6%.
Take `O=C(NCc1ccco1)c1cc2c(s1)CSC2`: the inhibition was 2.86%.
Consider `CC(=O)c1ccccc1Oc1nc(CN2CCOCC2)nc2scc(-c3cccs3)c12`, for which the inhibition is 2.46%.
The same measure for `C=CCn1c(N)c(C(=O)OC(C)(C)C)c2nc3ccccc3nc21`: 1.94%.
`CCOC(=O)c1sc(Nc2nc3c(OC)cccc3s2)nc1C`: the inhibition was -4.76%.
The figure for `COc1ccc(N2CCN(Cc3cc(=O)oc4cc(C)c(Cl)c(C)c34)CC2)cc1` is 1.9%; for `O=C(c1cc(-c2ccco2)nn1-c1cccc(Cl)c1)N1CCCCC1` it is -1.94%.
As to `CCOC(=O)c1sc2nc(N3CCCC3)c3c(c2c1N)CC(C)(C)OC3`, the inhibition was -9.83%.
Regarding `CCC(Sc1nc2n[nH]c(C)c2c(=N)n1-c1cc(Cl)ccc1C)C(=O)N1CCOCC1` (centres undefined), the inhibition was -10%.
`O=C(Nc1ccc(F)cc1)N(Cc1ccco1)Cc1cc2cc3c(cc2[nH]c1=O)OCO3`: the inhibition is -12.8%.
For the molecule `N#CC1=C(SCC(=O)NC23CC4CC(CC(C4)C2)C3)NC(=O)C(C#N)C12CCCCC2` (centres undefined), the inhibition was -5.4%.
Regarding `CCOC(=O)c1nnc2cc(-c3ccc(Br)cc3)nn2c1C`, the inhibition is -5.24%.
Take `CCOC(=O)c1c(NC(=O)Cn2c(C)nc3ccccc32)sc2c1CCC2`: the inhibition was -0.97%.
Consider `COc1ccc(C2=NOC(C(=O)Nc3cc(Br)ccc3O)C2)cc1OC` (centres undefined), for which the inhibition was 1.8%.

Usually inhibition stands for the drop in the measured response relative to a control, in per cent.
